Screening results (PubChem BioAssay)
In the library only some 10% were active in any assay of this set; here they are far more common.
PLK1 PBD block – blocks phosphopeptide binding to human PLK1 polo-box domain. P53350. Plk1 PBD binding of FITC phosphopeptide, fluorescence polarization. Potency, µM, without a hit: max response, negative = inhibition, actives largely listed as inhibitors. hit rate 2.8% among 360,000. AID 720504; note: potency is the fitted concentration of half-maximal effect; series mostly up to about 57 µM; nearly all actives have a fitted effect of over 65% in size
G9a inh – G9a (human) methyltransferase inhibition; G9a H3K9 monomethylation, AlphaScreen, 2 h; Potency, µM (doses to about 102 µM), for the others: at the highest dose activity, negative = inhibition, usual class: inhibitors; hit rate 8.8% among 350,000; AID 504332; note: potency is the fitted concentration of half-maximal effect; nearly all actives have a fitted effect of over 75% in size
Target sequence (Q96KQ7 913-1193 limits assumed): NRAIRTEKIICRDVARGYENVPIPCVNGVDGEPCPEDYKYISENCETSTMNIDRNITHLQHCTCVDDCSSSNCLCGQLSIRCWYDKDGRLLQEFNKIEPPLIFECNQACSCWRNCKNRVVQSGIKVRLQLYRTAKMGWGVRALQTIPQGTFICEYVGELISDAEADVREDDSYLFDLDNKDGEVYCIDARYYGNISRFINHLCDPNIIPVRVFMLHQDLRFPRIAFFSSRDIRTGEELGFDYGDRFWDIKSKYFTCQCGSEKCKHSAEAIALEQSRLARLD
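Enzyme 20 nM + cpd, 15 min RT; add b-H3K9 pep 500 nM / SAM 20 uM; 2 h RT; anti-H3K9me1 Ab 0.5 ug/mL + SA donor / anti-rabbit acceptor beads 20 ug/mL each, 10 min; AlphaScreen read.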
Sfp inh – inhibitors of Bacillus subtilis Sfp phosphopantetheinyl transferase; Biochemical Sfp PPTase activity, qHTS; Potency, µM, inactives show largest response in the series, negative = inhibition, most hits filed as inhibitors; hit rate 3.5% among 310,000; Q9F4F7;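 note: the enzyme is Sfp with the accession as filed and its product quenches rhodamine fluorescence; potency is the fitted concentration of half-maximal effect; 0% = enzyme reaction without inhibitor and -100% = no enzyme wells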
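Buffer: 50 mM Hepes-Na pH 7.6, 10 mM MgCl2, 0.01% Nonidet P-40, 0.01% BSA. Enzyme 15 nM, pre-exposed to compound 15 min; substrates then added and fluorescence change tracked over 30 min.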
Mm-Cpn inhibitor – blocks the Methanococcus maripaludis chaperonin Mm-Cpn; hit rate 0.031% among 330,000; Potency, µM (highest dose often 76.9 µM), without a hit: at the top dose activity, negative = inhibition, actives largely listed as inhibitors; purified Mm-Cpn ATPase, ADP Transcreener TR-FRET; note: potency is the fitted concentration of half-maximal effect; nearly all actives have a fitted effect of over 80% in size
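Compound-treated chaperonin, 25 nM final, turns over 10 uM ATP at 37°C for 30 min following a 10 min preincubation; ADP generated competes with ADP-d2 for Eu-cryptate antibody, lowering FRET.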
CCT chaperon mod – cytosolic chaperonin activity modulation; purified chaperonin ATPase assay, HTRF ADP detection, 30 min; activity change, % (test concentration not listed), hits read low; hit rate 0.3% among 360,000; AID 651819; in the data active = activity change below about -30%
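First, chaperonin was dispensed at 40 nM or 20 nM final depending on batch activity. Next, compounds were pinned at 76 uM and ATP added at 10 uM. After 30 min at 37 °C, ADP detection reagents ran 30 min at ambient temperature.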
VDR inhibitor – vitamin D3 receptor (human) inhibition | P11473 | VDR-SRC2-3 peptide fluorescence polarization, 2 h | Potency, µM, for inactives: max response, negative = inhibition, hits mostly inhibitors | hit rate 0.93% among 400,000 | AID 504847; note: potency is the fitted concentration of half-maximal effect
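Inhibition of the VDR/SRC2-3 peptide interaction is quantified by fluorescence polarization. Compounds (23 nl, pintool) incubate with the reagents for 2 hours at ambient room temperature.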
Active calls of the source: *; u = inconclusive; x = not tested or not shown; ! = repeats disagree; [ ] = remark or other dose. Unless noted, calls come from the whole dose curve; as a rule, active = well fitted curve in the direction sought with a large enough effect; inconclusive = small, poorly fitted or top-dose-only effect, or another doubt; inactive = no such curve, though single readings can be large; an effect the other way counts as inactive or inconclusive. Unless noted, % is set by controls: 0 for no effect and ±100 for the full control effect.

SMILES	PLK1 PBD block	G9a inh	Sfp inh	Mm-Cpn inhibitor	CCT chaperon mod	VDR inhibitor
COc1ccc(-n2c(SCCN(C)C)nc3ccccc3c2=O)cc1	-1%	x	-7%	3%	-113*	11%
COc1ccc(N/N=C/c2c(O)n(-c3cccc(C)c3)c(=O)[nH]c2=O)cc1	-13%	2.2µM*	-27%	-6%	1	u
O=C(Oc1ccccc1)N1CCC2(CC1)CCN(C(c1ccccc1)c1ccccc1)CC2	x	4%[12.7 µM]	23%	x	x	3%
O=C(CCN1CCOCC1)Nc1ccc(Br)cc1C(=O)c1ccccc1	u	35µM*	-10%	-6%	-3	7%
CCCCCCC(C)(C)c1cc(OC)c2c(c1)OC(C)(C)[C@@H]1CC=C(C)C[C@@H]21	x	15%[59 µM]	34%	x	x	-5%
CN1CCC2=C[C@H](O)[C@@H]3OC(=O)c4cc5c(cc4[C@H]3[C@H]21)OCO5	x	0%[21.5 µM]	20%	x	x	1%
O=C(COc1ccc(Br)cc1)N1CCN(Cc2c[nH]c3ccccc23)CC1	0%	20µM*	-19%	-2%	2	-9%
CCC(C)/C=C(C)/C=C/C1=CC2=C(Cl)C(=O)C(C)(OC(C)=O)C(=O)C2=CO1 (configuration not stated)	-30%	-45%[12.7 µM]	10%	x	1	-16%
Cc1ccccc1-n1nc(C)c2c1NC(=O)CSC2c1ccc(Cl)cc1 (configuration not stated)	x	13µM*	x	x	x	10%
CCOC(=O)[C@]12Cc3cc(OC)ccc3[C@H]1N(C)C(=O)c1cc(OC)ccc12	9.5µM*	x	x	x	-2	x
Cc1ccc(/C=C2\C(=O)NC(=O)N(CCc3ccc(F)cc3)C2=O)o1	0.95µM*	3.2µM*	40µM*	-2%	2	-25%
CC1O[C@@H](O[C@@H]2C(O)C[C@H](O[C@@H]3C(O)C[C@@H](OC4CC[C@@]5(C)C6CC[C@]7(C)C(C8=CC(=O)OC8)CC[C@@]7(O)C6CC[C@@H]5C4)OC3C)OC2C)CC(O)[C@H]1O (some centres not stated)	x	-13%[2.33 µM]	2%	x	x	1%
COc1ccc(CCN(C)Cc2ccc(F)cc2F)cc1OC	-5%	10µM*	-24%	2%	-6	-2%
CN(C)[C@@H](Cc1ccccc1)c1ccccc1	x	-24%[12.7 µM]	24%	x	x	5%
CCc1nc(SC)ncc1C(=O)Nc1ccc(Cl)cc1C(=O)c1ccccc1	x	-1%[59 µM]	x	x	x	0%
CC(C)(C)c1ccc(O)cc1	x	28%[59 µM]	11%	x	x	x
Nc1ccc(Br)cc1C(=O)c1ccccc1	2%	-40%	7%	1%	1	-6%
C[C@]12C=CC(=O)C=C1CC[C@@H]1C2=CC[C@]2(C)[C@@H](C(=O)CN3CCN(c4cc(N5CCCC5)nc(N5CCCC5)n4)CC3)CC[C@@H]12	-17%	u	x	x	0	2.8µM*
CCCCNC(=O)c1c(N)n(CCCOC)c2nc3ccccc3nc12	-3%	66%[59 µM]	-21%	-2%	-1	50µM*
C=CCn1c(O)c(/C=N/N2CCCCC2c2cccnc2)c(=O)[nH]c1=S (configuration not stated)	-9%	20%[59 µM]	9%	1%	0	-15%
CCCCn1c(O)c(/C=N/N2CCCCC2c2cccnc2)c(=O)[nH]c1=S (configuration not stated)	-1%	8.9µM*	-13%	-6%	1	-2%
Cc1cc(/C=C2\C(=O)NC(=O)N(c3ccc(Cl)cc3)C2=O)c(C)n1-c1sc2c(c1C#N)CCCC2	1.2µM*	u	32µM*	-8%	-2	u
Cc1cc(OCC(=O)N[C@@H](Cc2ccccc2)C(=O)O)c2c3c(c(=O)oc2c1)CCC3	3%	16%[12.7 µM]	23%	-3%	2	6%
CC(C)N(CC(O)c1cccc([N+](=O)[O-])c1)C(C)C (configuration not stated)	-1%	u	9%	1%	-1	-13%
CC[C@H](C)[C@H](NC(=O)[C@@H](N)Cc1ccc(O)cc1)C(=O)NCC(=O)N[C@@H](CO)C(=O)N[C@@H](CCCN=C(N)N)C(N)=O	x	x	-3%	x	x	9%
SMILES	PLK1 PBD block	G9a inh	Sfp inh	Mm-Cpn inhibitor	CCT chaperon mod	VDR inhibitor
COc1ccc(N2C(=O)/C(=C/c3cc(C)n(-c4ccc(C)cn4)c3C)C(=O)NC2=S)c(OC)c1	30µM*	32µM*	35µM*	-3%	-2	-10%
O=C(O)c1ccccc1NS(=O)(=O)c1cccc(N=Nc2c(O)[nH]c(=S)[nH]c2=O)c1	-14%	50µM*	x	-2%	-1	4%
CC(C)CNC(=O)c1c(N)n(Cc2ccc3c(c2)OCO3)c2nc3ccccc3nc12	-28%	-19%	-20%	-5%	1	-13%
COc1ccc(-c2nc3ccccc3c(=O)n2-c2ccc(OC)cc2)cc1	-7%	-3%[0.501 µM]	-1%	-3%	-5	-9%
COc1ccc(Cl)cc1NC(=O)CN1C(=O)CN=C(c2ccccc2)c2cc(Cl)ccc21	x	u	x	x	x	-10%
O=C(Nc1ccc(Cl)c(Cl)c1)c1ccco1	-4%	x	7%	1%	-1	2%
CC(C)(C)NCC(O)c1cc(Cl)c(N)c(C(F)(F)F)c1 (configuration not stated)	x	-45%[12.7 µM]	14%	x	x	-4%
Nc1nc(N)c2nc(CNc3ccc(C(=O)NC(CCC(=O)O)C(=O)O)cc3)cnc2n1 (configuration not stated)	x	2.7µM*!	11%	-3%	x	-10%
CC(=O)Nc1ccc(OCCF)cc1	-6%	4%	17%	1%	0	-13%
C#CCN1CC(=O)N(COC(=O)[C@@H]2[C@@H](C=C(C)C)C2(C)C)C1=O	x	35%[59 µM]	12%	x	x	-13%
CCOC(=O)c1c(-n2c(C)cc(/C=C3\C(=O)NC(=O)N(C)C3=O)c2C)sc2c1CCCC2	2.7µM*	u	u	-1%	-3	u
Cc1ccccc1CN1CCN(c2ccc(Cl)cc2)CC1	3%	13µM*	50µM*	2%	-1	-13%
CN1CCCCC1c1ccc(-c2cccnc2)nc1 (configuration not stated)	-2%	-118%[59 µM]	-3%	x	-2	-4%
Cc1cccc(-c2nn3c(=O)cc(CN4CCN(C(=O)COc5ccc(Cl)cc5)CC4)nc3s2)c1	x	-31%[59 µM]	x	x	x	23%
CCOP(=O)(CN(CC)CCNP(=O)(OCC)OCC)OCC	1%	50µM*	20%	0%	-2	6%
